Only some compounds are listed: those with a hit (about 18% of all), similar ones and a draw of the others.
TDP1 cell CPT: growth inhibition of DT40 Tdp1-/-;hTDP1 cells with camptothecin (screen for TDP1 inhibitors) | 420,000 compounds, 12% hits | chicken DT40 Tdp1-/-;hTDP1 cells + 20 nM CPT, ATP luminescence, 48 h | Potency, µM (highest dose often 46.2 µM), inactives show at the top dose activity change, negative = growth inhibition, most hits filed as inhibitors; further: potency means the concentration at half of the fitted maximal effect; nearly all actives have a fitted effect of over 55% in size
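Chicken DT40 Tdp1-/- cells stably complemented with human TDP1 were seeded at 400 cells/well in medium containing 20 nM camptothecin, exposed to pin-transferred compounds, and grown at 37 °C for at least 48 hr. Viability was read as ATP luminescence.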
Six1-Eya2 blk: Six1/Eya2 interaction inhibition; 360,000 compounds, 0.56% hits; Q15475+O00167; activity change, % (concentration not given with the values); AlphaScreen GST-Six1/His-Eya2 binding, biochemical; stronger effect = lower value; in the data active means activity change below about -65%; inconclusive means mostly about -30% to -63%
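Homogeneous AlphaScreen proximity assay pairing GST-Six1 with His-tagged Eya2 (added as 5X mix: 250 nM and 500 nM) in 50 mM Tris pH 8.0, 300 mM NaCl, 1 mM TCEP. Glutathione donor and nickel acceptor beads; 1 h, 37 °C, dark.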
TDP1 cell noCPT: qHTS for Inhibitors of human tyrosyl-DNA phosphodiesterase 1 (TDP1): qHTS in cells in absence of CPT; DT40 Tdp1-/- hTDP1 cells, no CPT, ATP luminescence, 48 h; Potency, µM (doses to about 46.2 µM), inactives show top-dose activity change, negative = growth inhibition, actives largely listed as inhibitors; 420,000 compounds, 15% hits; AID 686978, 2013; further: potency means the concentration at half of the fitted maximal effect; nearly all actives have a fitted effect of over 55% in size
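Seeded 400 DT40-hTDP1 cells/well (vehicle DMSO, no 20 nM CPT); pinned compounds; ≥48 hr at 37 °C; CellTiter-Glo luminescence as viability measure.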
CtBP-E1A blk: CtBP/E1A binding inhibition | 340,000 compounds, 0.49% hits | activity change, % (test concentration not listed) | AID 651724 | AlphaScreen GST-E1A/His-CtBP binding, 1536-well; stronger effect = lower value; in the data active means activity change below about -65%; inconclusive means mostly about -30% to -63%
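Protein mix (5X: 125 nM each GST-E1A, His-CtBP) was incubated with pinned compound 2 h at 37 deg C in dark, in 50 mM Tris pH 8.0 buffer with 300 mM NaCl. Glutathione donor and nickel acceptor beads followed; AlphaScreen signal read after 1 h.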
TDP1 block: TDP1 (human) enzyme inhibition; Potency, µM (doses to about 130 µM), for inactives: at the top dose activity change, negative = inhibition, hits mostly inhibitors; recombinant TDP1, AlphaScreen DNA substrate cleavage; Q9NUW8; AID 485290; 350,000 compounds, 0.28% hits; further: potency means the concentration at half of the fitted maximal effect; nearly all actives have a fitted effect of over 40% in size
Target sequence (Q9NUW8 whole entry, looked up): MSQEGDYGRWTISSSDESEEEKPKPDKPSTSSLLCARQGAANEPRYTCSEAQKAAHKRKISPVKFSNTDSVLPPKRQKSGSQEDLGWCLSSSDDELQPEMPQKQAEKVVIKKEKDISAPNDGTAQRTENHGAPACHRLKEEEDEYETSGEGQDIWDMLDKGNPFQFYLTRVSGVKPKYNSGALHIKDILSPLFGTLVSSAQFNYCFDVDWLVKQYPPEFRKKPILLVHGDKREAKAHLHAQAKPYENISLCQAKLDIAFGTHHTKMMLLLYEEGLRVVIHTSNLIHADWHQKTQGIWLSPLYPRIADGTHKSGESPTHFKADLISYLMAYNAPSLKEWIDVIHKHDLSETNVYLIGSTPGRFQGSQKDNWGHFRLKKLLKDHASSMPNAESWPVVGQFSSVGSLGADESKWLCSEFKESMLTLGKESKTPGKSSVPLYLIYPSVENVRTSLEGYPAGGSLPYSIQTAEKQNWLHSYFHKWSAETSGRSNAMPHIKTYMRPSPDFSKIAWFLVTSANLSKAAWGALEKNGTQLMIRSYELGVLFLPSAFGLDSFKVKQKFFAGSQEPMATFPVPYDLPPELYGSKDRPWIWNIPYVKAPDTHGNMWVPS
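E. coli-derived human Tdp1, 1 nM final. Cpd preinc 15 min RT; substrate 15 nM final, 5 min RT; AS bead mix 10 ug/ml final, 10 min RT. Signal loss = tyrosine-FITC cleavage. No-enzyme wells = max signal.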
IL1B secr inh: inhibitors of inflammasome signaling (IL-1 beta secretion). AID 743279. activity change, % at 57.5 µM. THP-1 LPS/ATP IL-1B secretion, AlphaLISA, 16 h; stronger effect = lower value. 360,000 compounds, 4.7% hits; in the data active means activity change below about -50%; inconclusive means mostly about -30% to -49%
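Secreted IL-1B measured by AlphaLISA bead assay after 16 h compound exposure of THP-1 cells; compounds (final up to 57.5 uM) added 1 h before LPS (250 ng/mL) and ATP (1.25 mM) stimulation; lower signal means less secretion.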
* hit, by the source's call; ? = inconclusive; nt = no result given; [ ] = dose if it differs, or a comment. Unless noted, the call rests on the fitted dose curve; in most records, active means well fitted curve in the direction sought with a large enough effect; inconclusive means small, poorly fitted or top-dose-only effect, or another doubt; inactive means no such curve, though single readings can be large; an effect the other way counts as inactive or inconclusive. On the % scale 0 is the no-effect control and ±100 the full control effect.

SMILES	TDP1 cell CPT	Six1-Eya2 blk	TDP1 cell noCPT	CtBP-E1A blk	TDP1 block	IL1B secr inh
Clc1ccc2nc(C3CCCCC3)c(Cc3ccsc3)n2c1	23.1µM*	23.1	?	18.8	nt	0.0
Cc1cc(C(=O)CSc2nc(N)cc(N)n2)c(C)n1CCc1ccc(F)cc1	?	-20.8	?	-15.9	9.5%	-66.2*
CCNC(=S)N1CCN(c2cccc(C(F)(F)F)c2)CC1	14.6µM*	-4.2	13µM*	-7.3	0.6%	-25.1
COc1cc(OC)cc(C(=O)NCC(=O)N2CCN(c3ccc(O)cc3)CC2)c1	?	-5.9	?	-3.7	0.7%	30.5
CCCCn1cnc2c(SCc3ccccc3Cl)nc(N)nc21	-3.7%	-4.2	?	-2.1	nt	-87.3*
CCc1ccc(NC(=O)CSc2nc(=O)n(CCCN3CCOCC3)c3c2CCCC3)cc1	-18.5%	0.3	-21.7%	-2.8	1.1%	?
Cc1cc(C)cc(NC(=O)Cn2c(=O)n(Cc3ccco3)c(=O)c3oc4ccccc4c32)c1	?	nt	-34.0%	nt	0.0%	nt
COc1ccccc1-n1c(-c2cc(-c3ccc(F)cc3)n[nH]2)n[nH]c1=S	-10.5%	-10.2	?	-2.0	1.2%	21.2
COc1ccc(/C=N/NS(=O)(=O)c2ccc(F)cc2)cc1COc1cc(F)ccc1[N+](=O)[O-]	?	-4.4	-20.7%	10.2	8.1%	19.7
Cc1ccnc(NC(=O)CNC(=O)c2ccco2)c1	0.3%	6.6	5.0%	-0.8	nt	-2.0
O=C(CCN1C(=O)/C(=C/c2ccccc2)SC1=S)Nc1cccnc1	-5.2%	-6.0	?	-6.8	nt	-6.5
CCOc1ccccc1N=NC1C(=O)N(C(N)=S)N=C1C (configuration not stated)	16.4µM*	-0.1	3.66µM*	2.2	nt	40.6
CC(/C=N/NC(=O)c1c(Br)cnn1C)=C\c1ccccc1	-19.5%	3.1	?	-3.4	5.5%	-51.9*
Cc1ccc(NC(=O)c2ccc(S(=O)(=O)C(F)F)cc2)c(C)c1	-19.4%	10.2	?	-11.2	2.6%	-17.3
CCN1CCN(c2c(Cl)cccc2NC(=O)c2ccco2)CC1	-20.7%	7.4	?	2.7	0.0%	-68.1*
CC(=O)Nc1ccc(NC(=O)COC(=O)c2cc(S(=O)(=O)N3CCCC3)ccc2O)cc1	-11.2%	4.4	-14.4%	-5.9	1.8%	-14.6
CC(=O)C1=CCC(c2cccc3ccccc23)N(S(=O)(=O)c2ccc(C)cc2)C1 (configuration not stated)	?	-1.4	18.4µM*	-8.6	nt	-15.8
CCc1ccc(-n2cc(-c3ccc(F)cc3)[n+]3c2SCCC3)cc1	4.61µM*	-8.9	1.84µM*	-15.0	2.6%	-91.1*
CC12CCC(=O)N1C(C(=O)N1CCN(c3ccccc3)CC1)CS2 (configuration not stated)	3.4%	3.4	-3.0%	8.3	6.8%	1.3
ClCc1nnc(-c2cc3c(s2)CCCC3)o1	10.3µM*	1.5	16.4µM*	4.0	4.9%	-104.8*
Cc1cccc(N2CCN(C(=O)NC3CCCCC3)CC2)c1C	?	2.4	-18.5%	-2.8	nt	-55.7*
Cc1ccc(NC(=O)C(=O)NCC(c2cccnc2)N2CCN(C)CC2)cc1C (configuration not stated)	-1.9%	nt	-3.7%	nt	1.3%	nt
O=C(NCc1ccco1)c1c(F)c(F)c(F)c(C(=O)NCc2ccco2)c1F	14.8%	-5.9	5.4%	0.0	0.0%	-130.8*
COc1ccc(-c2csc(NCCc3nc4cc(Cl)c(Cl)cc4n3CCCO)n2)cc1	?	-9.2	18.4µM*	-16.3	nt	-58.4*
Cc1ccc(-c2cn(-c3ccccc3)c(=S)[nH]2)cc1C	?	-4.4	?	-14.1	nt	-21.7
SMILES	TDP1 cell CPT	Six1-Eya2 blk	TDP1 cell noCPT	CtBP-E1A blk	TDP1 block	IL1B secr inh
CCC1CCCCN1C(=O)CSc1nc(-c2ccc(OC)cc2)cc(C(F)(F)F)n1 (configuration not stated)	23.1µM*	nt	9.2µM*	nt	-3.2%	nt
CC1=C(C(=O)Nc2cccnc2)C(c2ccc(C)cc2)n2nc(SCc3ccccc3F)nc2N1 (configuration not stated)	-3.4%	nt	-11.5%	nt	2.9%	nt
Cc1ccccc1S(=O)(=O)NC(=O)C1(C)CCN1C(=O)CCc1ccccc1 (configuration not stated)	11.5%	9.9	-0.4%	0.0	nt	3.2
NC(c1ccccc1)c1csc(Nc2ccccn2)n1 (configuration not stated)	?	-88.6*	20.6µM*	-90.4*	nt	?
Cc1ccnc(NC(=S)N2CCN(c3cccc(C(F)(F)F)c3)CC2)c1	?	10.6	?	-11.5	-1.2%	-88.3*
COC(=O)c1c(C)nn(-c2ccc(F)c(Cl)c2)c1-c1cc(C)on1	11.6µM*	6.1	5.17µM*	-10.9	-2.6%	-2.7
O=C(CSc1nc(=O)n(Cc2ccccn2)c2c1CCC2)Nc1cccc(Cl)c1	?	nt	?	nt	2.6%	nt
O=S(=O)(NCC1(N2CCOCC2)CCCCC1)c1ccc(F)c(F)c1F	10.3µM*	10.0	?	-5.0	nt	1.7
COCCCNC(=O)Cn1nc(N2CCN(c3ccccc3)CC2)ccc1=O	1.1%	nt	-1.1%	nt	2.6%	nt
O=C(NC1CCCCCC1)C1CCN(S(=O)(=O)c2cccc3cccnc23)CC1	-3.1%	7.2	-9.6%	-17.0	2.5%	-5.4
CC(C)c1ccc(C2(C)NC(=O)N(C(C)C(=O)Nc3ccc(N4CCOCC4)cc3)C2=O)cc1 (configuration not stated)	14.6µM*	5.6	25.9µM*	16.9	4.1%	6.7
COc1ccc(NC(=O)c2c(NC(=O)c3cccc(C)c3)sc3c2CCCC3)cc1	-1.2%	nt	-14.0%	nt	nt	nt
O=S(=O)(c1ccccc1)N1CCC2(CCN(C(c3ccccc3)c3ccccc3)CC2)CC1	-8.3%	nt	?	nt	nt	nt
O=C(Nc1ccc(N2CCN(C(=O)c3cccs3)CC2)cc1)c1cccc(F)c1	16.4µM*	-8.9	20.6µM*	-18.2	nt	-88.6*

Assay outcomes as filed in PubChem.
